Experimental data reported in ChEMBL document CHEMBL2218924, “A broad activity screen in support of a chemogenomic map for kinase signalling research and drug discovery” (Biochem J, 2013).

What was measured:
[1] = molecular target: Ephrin type-A receptor 4 (Homo sapiens) (UniProt P54764); conditions: at 1 µM
[2] = molecular target: Ephrin type-A receptor 7 (Homo sapiens) (UniProt Q15375); conditions: at 10 µM
[3] = molecular target: T1, Ephrin type-A receptor 8 (Homo sapiens) (UniProt P29322); conditions: at 1 µM
T1 sequence (whole entry): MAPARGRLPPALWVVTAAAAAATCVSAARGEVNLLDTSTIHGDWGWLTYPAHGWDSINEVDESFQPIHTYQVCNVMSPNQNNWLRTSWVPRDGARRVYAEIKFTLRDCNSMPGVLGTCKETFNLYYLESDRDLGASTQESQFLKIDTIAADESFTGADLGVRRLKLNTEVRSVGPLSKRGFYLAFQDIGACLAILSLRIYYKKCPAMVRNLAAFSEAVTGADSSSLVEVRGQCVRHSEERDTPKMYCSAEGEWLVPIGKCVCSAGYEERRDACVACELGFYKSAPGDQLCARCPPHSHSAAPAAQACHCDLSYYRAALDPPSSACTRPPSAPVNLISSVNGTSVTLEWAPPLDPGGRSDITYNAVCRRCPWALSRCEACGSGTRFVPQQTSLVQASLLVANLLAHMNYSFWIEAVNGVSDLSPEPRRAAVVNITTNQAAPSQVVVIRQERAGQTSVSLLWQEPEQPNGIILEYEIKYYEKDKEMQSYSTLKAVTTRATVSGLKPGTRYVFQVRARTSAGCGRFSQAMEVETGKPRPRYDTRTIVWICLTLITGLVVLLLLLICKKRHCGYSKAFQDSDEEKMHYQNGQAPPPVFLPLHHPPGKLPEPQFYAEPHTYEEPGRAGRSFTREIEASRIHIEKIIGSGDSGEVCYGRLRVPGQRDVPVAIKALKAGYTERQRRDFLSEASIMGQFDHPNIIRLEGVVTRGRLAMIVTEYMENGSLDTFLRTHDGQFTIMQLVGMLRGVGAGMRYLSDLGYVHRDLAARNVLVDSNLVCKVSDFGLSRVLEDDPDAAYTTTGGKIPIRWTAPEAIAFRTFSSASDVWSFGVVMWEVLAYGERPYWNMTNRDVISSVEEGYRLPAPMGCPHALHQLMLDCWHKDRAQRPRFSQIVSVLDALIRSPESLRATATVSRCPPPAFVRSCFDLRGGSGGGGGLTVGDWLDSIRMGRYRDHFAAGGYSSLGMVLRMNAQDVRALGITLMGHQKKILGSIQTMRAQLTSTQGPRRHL

[4] = molecular target: T1, Ephrin type-A receptor 8 (Homo sapiens); conditions: at 10 µM
[5] = molecular target: T2, Ephrin type-B receptor 1 (Homo sapiens) (UniProt P54762); conditions: at 10 µM
T2 sequence (whole entry): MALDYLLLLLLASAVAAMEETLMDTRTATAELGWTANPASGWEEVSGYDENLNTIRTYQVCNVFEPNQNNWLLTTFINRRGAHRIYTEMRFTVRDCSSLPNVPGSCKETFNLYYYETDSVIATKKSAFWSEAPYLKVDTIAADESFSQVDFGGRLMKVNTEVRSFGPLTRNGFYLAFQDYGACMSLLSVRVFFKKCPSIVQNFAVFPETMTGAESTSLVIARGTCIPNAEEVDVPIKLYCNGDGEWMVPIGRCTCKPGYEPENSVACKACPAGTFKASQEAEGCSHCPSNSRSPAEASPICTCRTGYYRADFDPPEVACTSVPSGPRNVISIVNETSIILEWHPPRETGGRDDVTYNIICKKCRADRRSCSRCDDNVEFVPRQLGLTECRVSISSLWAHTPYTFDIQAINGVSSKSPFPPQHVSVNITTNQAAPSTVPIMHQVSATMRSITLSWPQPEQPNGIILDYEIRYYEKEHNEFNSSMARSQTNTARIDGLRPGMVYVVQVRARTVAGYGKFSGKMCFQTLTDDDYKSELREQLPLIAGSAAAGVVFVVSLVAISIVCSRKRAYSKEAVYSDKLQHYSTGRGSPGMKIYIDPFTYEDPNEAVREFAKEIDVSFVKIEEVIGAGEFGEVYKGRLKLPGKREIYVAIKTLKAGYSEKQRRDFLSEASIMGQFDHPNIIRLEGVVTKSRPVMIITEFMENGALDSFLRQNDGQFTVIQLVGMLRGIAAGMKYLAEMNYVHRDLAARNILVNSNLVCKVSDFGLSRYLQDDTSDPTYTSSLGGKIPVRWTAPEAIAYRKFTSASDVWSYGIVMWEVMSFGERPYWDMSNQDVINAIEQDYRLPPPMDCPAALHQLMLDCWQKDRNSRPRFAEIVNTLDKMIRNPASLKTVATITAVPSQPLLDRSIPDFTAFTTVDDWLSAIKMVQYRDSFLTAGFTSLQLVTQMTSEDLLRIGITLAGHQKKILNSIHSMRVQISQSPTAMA

[6] = molecular target: T3, Ephrin type-B receptor 3 (Homo sapiens) (UniProt P54753); conditions: at 1 µM
T3 sequence (whole entry): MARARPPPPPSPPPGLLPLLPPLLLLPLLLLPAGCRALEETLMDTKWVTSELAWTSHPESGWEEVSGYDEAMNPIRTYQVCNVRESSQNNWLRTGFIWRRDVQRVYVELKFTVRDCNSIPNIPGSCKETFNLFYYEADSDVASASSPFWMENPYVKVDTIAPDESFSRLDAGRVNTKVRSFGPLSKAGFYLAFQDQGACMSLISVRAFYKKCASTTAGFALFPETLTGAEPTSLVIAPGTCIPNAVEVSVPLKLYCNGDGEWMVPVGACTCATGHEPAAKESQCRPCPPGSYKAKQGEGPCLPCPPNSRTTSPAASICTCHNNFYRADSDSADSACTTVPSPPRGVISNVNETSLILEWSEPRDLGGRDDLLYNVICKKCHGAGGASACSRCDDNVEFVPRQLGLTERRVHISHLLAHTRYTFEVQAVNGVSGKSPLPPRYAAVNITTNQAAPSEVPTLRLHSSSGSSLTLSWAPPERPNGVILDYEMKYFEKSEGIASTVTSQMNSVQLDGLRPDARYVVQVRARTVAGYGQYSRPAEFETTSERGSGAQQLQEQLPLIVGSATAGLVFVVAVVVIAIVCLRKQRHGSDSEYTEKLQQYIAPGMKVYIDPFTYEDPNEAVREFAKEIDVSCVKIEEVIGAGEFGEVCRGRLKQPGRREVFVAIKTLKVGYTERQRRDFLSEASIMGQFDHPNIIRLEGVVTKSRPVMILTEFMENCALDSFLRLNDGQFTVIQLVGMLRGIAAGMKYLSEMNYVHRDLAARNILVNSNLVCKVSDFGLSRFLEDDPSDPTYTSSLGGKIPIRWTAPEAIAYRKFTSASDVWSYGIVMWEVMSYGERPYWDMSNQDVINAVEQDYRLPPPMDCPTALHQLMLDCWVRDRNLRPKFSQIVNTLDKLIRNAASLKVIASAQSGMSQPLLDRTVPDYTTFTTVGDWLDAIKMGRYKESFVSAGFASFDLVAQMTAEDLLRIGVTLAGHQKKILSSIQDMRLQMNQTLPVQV

[7] = molecular target: T3, Ephrin type-B receptor 3 (Homo sapiens); conditions: at 10 µM
[8] = molecular target: T4, Ephrin type-B receptor 4 (Homo sapiens) (UniProt P54760); conditions: at 1 µM
T4 sequence (whole entry): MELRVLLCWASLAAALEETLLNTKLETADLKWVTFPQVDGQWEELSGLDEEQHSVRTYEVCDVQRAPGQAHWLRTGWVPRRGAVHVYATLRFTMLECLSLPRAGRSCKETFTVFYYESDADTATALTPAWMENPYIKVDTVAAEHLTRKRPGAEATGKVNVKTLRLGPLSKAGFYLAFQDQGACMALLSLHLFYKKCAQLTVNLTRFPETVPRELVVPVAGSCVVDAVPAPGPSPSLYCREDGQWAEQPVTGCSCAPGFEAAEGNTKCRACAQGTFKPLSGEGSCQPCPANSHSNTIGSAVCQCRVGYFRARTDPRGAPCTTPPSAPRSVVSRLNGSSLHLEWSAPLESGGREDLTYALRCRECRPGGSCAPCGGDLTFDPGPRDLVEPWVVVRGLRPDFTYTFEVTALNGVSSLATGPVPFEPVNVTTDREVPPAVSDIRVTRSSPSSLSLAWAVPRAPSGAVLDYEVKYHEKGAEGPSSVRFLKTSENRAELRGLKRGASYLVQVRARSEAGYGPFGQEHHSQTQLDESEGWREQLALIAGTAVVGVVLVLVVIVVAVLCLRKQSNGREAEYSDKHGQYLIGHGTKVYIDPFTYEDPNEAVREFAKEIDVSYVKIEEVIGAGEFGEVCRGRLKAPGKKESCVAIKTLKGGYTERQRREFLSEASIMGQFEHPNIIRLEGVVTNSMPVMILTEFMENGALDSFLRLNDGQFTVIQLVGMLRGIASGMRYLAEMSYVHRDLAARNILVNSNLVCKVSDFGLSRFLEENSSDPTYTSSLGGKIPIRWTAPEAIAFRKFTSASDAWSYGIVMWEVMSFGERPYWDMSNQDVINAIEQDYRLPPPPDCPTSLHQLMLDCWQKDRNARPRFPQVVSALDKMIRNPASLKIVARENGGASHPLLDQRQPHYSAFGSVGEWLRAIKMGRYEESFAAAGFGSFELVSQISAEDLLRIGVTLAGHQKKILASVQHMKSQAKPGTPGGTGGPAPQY

[9] = molecular target: T4, Ephrin type-B receptor 4 (Homo sapiens); conditions: at 10 µM
[10] = molecular target: Receptor tyrosine-protein kinase erbB-4 (Homo sapiens) (UniProt Q15303); conditions: at 1 µM
[11] = molecular target: Receptor tyrosine-protein kinase erbB-4 (Homo sapiens) (UniProt Q15303); conditions: at 10 µM
[12] = molecular target: Focal adhesion kinase 1 (Homo sapiens) (UniProt Q05397); conditions: at 1 µM
[13] = molecular target: T5, Ephrin type-A receptor 3 (Homo sapiens) (UniProt P29320); conditions: at 10 µM
T5 sequence (whole entry): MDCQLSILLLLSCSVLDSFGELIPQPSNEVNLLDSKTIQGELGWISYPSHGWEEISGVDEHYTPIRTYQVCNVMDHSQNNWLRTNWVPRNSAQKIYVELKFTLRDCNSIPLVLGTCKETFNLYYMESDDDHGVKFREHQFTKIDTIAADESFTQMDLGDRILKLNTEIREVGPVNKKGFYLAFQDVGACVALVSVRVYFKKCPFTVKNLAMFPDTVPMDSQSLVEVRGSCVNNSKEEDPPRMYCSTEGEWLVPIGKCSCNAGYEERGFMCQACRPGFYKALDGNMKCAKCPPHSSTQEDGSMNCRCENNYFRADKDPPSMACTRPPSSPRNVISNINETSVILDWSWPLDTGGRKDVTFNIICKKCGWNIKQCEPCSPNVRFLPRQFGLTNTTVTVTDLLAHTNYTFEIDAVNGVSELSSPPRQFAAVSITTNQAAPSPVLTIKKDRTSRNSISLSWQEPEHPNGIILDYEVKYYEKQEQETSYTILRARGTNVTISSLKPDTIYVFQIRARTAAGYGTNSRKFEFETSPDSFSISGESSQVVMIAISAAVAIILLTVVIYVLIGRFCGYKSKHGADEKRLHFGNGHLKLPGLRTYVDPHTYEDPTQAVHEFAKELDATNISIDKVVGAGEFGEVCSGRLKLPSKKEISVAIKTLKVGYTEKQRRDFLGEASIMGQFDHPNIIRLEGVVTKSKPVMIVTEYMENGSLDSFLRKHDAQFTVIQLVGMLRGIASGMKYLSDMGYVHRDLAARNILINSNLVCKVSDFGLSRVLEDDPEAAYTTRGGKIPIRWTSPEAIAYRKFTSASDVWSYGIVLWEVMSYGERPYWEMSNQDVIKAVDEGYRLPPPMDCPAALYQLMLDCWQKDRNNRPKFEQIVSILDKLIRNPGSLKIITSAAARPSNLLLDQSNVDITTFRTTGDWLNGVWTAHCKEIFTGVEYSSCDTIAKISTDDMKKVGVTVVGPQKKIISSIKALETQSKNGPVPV

[14] = molecular target: Ephrin type-A receptor 7 (Homo sapiens) (UniProt Q15375); conditions: at 1 µM
[15] = molecular target: T2, Ephrin type-B receptor 1 (Homo sapiens); conditions: at 1 µM

Chain of Receptor tyrosine-protein kinase erbB-4 (Homo sapiens) (Q15303 whole entry): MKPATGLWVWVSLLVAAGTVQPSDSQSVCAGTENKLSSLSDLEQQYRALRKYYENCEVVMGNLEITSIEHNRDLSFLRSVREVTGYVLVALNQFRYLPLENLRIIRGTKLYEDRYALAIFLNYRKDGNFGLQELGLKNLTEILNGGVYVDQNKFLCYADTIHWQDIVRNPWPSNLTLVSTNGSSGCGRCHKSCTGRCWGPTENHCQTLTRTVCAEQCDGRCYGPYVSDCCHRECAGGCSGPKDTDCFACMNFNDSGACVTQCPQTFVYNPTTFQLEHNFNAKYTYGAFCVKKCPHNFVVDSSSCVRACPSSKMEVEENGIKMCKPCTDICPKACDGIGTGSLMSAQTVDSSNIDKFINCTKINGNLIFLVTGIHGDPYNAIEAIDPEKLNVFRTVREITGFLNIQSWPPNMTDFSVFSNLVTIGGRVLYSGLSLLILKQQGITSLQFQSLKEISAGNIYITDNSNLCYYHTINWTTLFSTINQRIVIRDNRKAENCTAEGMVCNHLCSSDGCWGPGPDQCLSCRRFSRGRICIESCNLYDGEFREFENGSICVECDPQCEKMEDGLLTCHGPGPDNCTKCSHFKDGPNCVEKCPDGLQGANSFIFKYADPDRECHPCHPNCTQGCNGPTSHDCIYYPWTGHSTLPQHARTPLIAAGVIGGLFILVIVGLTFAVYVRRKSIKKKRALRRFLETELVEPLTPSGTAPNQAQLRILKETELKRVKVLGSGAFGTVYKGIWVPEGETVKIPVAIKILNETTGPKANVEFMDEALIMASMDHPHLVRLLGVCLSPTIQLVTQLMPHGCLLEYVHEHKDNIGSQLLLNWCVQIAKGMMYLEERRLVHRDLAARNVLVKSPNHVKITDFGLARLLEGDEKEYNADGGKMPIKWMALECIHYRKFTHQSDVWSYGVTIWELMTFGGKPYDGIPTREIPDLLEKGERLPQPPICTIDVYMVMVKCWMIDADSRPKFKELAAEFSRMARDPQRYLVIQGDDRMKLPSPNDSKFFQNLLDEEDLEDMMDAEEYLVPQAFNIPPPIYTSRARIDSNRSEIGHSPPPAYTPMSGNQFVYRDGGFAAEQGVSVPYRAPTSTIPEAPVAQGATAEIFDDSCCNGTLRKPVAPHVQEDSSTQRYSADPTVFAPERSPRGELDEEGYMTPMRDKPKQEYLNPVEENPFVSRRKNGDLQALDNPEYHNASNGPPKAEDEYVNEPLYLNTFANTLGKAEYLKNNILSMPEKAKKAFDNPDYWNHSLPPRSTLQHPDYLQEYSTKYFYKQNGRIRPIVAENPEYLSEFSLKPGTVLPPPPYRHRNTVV
Chain of Ephrin type-A receptor 7 (Homo sapiens) (Q15375 28-998 limits assumed): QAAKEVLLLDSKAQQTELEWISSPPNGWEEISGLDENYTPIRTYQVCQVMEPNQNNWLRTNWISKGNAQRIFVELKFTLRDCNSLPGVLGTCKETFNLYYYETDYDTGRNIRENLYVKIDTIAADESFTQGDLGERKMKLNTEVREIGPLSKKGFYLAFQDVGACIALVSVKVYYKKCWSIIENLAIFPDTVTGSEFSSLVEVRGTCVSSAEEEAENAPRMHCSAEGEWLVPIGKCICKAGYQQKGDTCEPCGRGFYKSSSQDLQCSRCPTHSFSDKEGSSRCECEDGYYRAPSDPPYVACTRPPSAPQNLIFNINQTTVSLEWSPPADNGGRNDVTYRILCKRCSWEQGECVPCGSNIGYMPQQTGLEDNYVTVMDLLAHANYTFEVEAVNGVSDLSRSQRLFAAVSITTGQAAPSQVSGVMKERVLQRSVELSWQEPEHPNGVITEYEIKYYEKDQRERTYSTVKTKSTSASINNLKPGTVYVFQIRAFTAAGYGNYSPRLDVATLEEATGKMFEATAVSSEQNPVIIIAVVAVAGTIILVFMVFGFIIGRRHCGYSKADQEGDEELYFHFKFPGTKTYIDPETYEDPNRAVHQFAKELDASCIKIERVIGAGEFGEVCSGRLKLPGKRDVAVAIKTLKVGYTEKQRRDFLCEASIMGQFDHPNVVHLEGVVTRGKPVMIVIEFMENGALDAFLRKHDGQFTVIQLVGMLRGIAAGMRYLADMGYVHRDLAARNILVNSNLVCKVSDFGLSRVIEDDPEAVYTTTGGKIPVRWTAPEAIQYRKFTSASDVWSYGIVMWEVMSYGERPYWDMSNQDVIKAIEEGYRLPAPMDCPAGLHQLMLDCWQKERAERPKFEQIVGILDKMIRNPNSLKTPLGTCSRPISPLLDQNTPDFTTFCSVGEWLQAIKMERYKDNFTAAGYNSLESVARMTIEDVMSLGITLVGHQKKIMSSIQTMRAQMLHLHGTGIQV
Chain of Focal adhesion kinase 1 (Homo sapiens) (Q05397 2-1052 limits assumed): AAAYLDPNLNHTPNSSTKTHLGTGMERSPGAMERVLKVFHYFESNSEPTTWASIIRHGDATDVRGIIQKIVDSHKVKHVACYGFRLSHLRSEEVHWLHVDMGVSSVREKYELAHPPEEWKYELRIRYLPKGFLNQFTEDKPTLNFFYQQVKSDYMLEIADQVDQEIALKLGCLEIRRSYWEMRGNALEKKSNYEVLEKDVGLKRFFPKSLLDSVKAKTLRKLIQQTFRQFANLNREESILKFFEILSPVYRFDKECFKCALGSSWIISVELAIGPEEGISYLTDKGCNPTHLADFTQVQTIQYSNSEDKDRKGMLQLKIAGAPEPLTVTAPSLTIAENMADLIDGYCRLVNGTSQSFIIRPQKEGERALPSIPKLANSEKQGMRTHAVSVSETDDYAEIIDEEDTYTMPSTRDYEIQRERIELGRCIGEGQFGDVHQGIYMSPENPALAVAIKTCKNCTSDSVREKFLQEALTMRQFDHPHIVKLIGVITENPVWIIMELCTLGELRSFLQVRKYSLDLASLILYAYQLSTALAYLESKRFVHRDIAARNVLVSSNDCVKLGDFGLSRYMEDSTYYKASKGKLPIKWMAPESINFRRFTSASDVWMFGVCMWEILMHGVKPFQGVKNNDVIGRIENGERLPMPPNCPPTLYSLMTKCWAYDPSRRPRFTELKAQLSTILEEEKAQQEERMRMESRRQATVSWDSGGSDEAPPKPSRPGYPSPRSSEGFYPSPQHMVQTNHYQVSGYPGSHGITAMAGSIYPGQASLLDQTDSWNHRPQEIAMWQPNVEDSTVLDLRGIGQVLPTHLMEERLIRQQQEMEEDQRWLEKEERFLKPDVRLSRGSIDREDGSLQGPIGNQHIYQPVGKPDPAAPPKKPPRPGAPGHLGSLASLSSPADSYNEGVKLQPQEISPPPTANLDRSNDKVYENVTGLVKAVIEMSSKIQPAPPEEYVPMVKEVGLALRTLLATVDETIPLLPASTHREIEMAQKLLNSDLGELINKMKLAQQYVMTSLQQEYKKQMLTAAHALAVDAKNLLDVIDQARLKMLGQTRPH
Chain of Ephrin type-A receptor 4 (Homo sapiens) (P54764 whole entry): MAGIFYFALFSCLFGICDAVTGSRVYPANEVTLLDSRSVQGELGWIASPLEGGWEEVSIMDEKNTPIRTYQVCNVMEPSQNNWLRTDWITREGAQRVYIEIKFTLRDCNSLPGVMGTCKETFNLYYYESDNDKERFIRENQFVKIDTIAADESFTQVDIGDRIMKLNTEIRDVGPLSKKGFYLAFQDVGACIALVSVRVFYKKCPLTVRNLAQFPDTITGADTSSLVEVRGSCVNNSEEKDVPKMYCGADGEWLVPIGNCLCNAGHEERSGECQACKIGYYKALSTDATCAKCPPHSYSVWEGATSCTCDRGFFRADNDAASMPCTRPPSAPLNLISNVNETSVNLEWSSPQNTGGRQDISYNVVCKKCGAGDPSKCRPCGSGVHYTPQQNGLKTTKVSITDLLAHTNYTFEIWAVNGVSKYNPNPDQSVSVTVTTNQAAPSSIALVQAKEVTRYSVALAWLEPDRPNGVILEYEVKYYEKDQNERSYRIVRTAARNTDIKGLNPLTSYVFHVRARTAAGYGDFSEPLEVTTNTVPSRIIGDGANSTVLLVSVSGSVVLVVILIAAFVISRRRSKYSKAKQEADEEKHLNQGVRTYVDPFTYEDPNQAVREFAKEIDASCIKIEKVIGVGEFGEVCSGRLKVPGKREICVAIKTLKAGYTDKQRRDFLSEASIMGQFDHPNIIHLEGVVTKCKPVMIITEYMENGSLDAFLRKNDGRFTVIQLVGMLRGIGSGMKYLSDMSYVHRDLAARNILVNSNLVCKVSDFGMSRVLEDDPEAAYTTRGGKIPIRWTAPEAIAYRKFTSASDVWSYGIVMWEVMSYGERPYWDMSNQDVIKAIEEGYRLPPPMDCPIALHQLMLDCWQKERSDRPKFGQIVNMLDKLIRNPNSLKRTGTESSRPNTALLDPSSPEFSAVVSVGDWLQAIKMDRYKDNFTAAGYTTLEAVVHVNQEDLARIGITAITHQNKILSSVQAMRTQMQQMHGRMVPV

SMILES	residual activity [1]	residual activity [2]	residual activity [3]	residual activity [4]	residual activity [5]	residual activity [6]	residual activity [7]	residual activity [8]	residual activity [9]	residual activity [10]	residual activity [11]	residual activity [12]	residual activity [13]	residual activity [14]	residual activity [15]
N#C/C(=C1/Nc2ccccc2S1)c1ccnc(NCCc2cccnc2)n1	123%	77%	98%	83%	55%	141% (inactive)	74%	72%	73%	88%	61%	100%			
c1ccc(-c2cnc(Nc3ccc(OCCN4CCCC4)cc3)s2)cc1		76%			65%	112% (inactive)	120%	109%	64%		61%	132%	69%	104%	104%
